SMILES strings stand for the structures. Entries with a potency or affinity are not part of this list. Active and inactive are the calls of the source.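 Rule for the calls: active = every repeat test judged active, meaning a falling signal with potency within twice the top valid dose; inconclusive = repeat tests disagree on the call; inactive = every repeat test inactive, including signal moving upward.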

This assay concerns the target Cyclin-dependent kinase 2 (Homo sapiens) (UniProt P24941). Description: inhibition of human CDK2/cyclin A – biochemical, cherry-picked samples, selectivity assay for Dyrk1A inhibitor project, dose response (AID 602127). As to conditions: ADP-Glo luminescence, 60 min; series mostly up to 10 µM. (ADP-Glo turns the ADP formed in a reaction into a luminescent signal.)

As to `COc1ccc2c(c1)[nH]c1c(C)nccc12`, the molecule was called inactive.

The values are drawn from PubChem BioAssay AID602127 (Broad Institute, 2011).
